Rows were chosen to be rich in hits. Some 1.8% of all compounds tested hit in one or more screens of this group.
hERG WT inh – KCNH2 (human, wildtype) channel inhibition; AID 720551; Q12809; activity change, % at 1.84 µM; 340,000 compounds, 0.37% hits; U2OS, BacMam KCNH2, thallium flux FluxOr; stronger effect = lower value;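 active = maximum activity change below -70%; inconclusive = maximum activity change between -70% and -50%; inactive = maximum activity change above -50%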; note: % is set by controls: 0 for no effect and ±100 for the full control effect
Target sequence (Q12809 whole entry, looked up): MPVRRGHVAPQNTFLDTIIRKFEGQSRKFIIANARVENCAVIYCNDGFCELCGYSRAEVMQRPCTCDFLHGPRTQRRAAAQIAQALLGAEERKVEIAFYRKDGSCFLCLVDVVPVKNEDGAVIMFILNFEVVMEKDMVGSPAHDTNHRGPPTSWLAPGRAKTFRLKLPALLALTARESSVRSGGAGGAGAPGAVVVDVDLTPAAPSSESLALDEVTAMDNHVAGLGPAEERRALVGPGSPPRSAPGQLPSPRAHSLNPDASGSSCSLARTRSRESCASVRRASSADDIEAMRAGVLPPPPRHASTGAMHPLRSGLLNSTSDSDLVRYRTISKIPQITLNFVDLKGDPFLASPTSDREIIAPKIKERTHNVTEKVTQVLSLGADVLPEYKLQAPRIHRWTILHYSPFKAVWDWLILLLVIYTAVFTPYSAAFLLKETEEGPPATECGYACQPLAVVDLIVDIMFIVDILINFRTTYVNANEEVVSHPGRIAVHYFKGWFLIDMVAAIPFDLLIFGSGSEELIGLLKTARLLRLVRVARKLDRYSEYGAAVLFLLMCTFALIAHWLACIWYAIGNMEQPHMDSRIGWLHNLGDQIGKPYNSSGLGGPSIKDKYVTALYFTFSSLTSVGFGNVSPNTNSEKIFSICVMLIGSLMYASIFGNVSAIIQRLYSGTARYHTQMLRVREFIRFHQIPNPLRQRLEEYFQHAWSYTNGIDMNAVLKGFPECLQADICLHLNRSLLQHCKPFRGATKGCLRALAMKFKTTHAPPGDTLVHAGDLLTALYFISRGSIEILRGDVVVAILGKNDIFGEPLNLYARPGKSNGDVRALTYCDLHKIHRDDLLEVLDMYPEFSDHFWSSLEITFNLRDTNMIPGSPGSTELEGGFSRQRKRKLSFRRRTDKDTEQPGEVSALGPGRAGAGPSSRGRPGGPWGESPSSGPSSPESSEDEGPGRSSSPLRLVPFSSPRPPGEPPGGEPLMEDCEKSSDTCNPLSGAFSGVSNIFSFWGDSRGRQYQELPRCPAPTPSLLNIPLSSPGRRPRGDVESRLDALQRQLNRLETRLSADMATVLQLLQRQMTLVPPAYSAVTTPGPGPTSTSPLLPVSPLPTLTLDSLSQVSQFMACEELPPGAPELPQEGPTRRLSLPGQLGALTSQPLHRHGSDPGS
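U2OS cells transduced with wild-type KCNH2 virus are loaded with FluxOr dye for 45 min, and thallium flux is measured in kinetic reads before and after stimulation buffer. Rate constants are normalized to DMSO controls.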
AT treatment – potential ataxia-telangiectasia treatments restoring KAP-1 phosphorylation. F2112 A-T fibroblasts, KAP-1 phosphorylation AlphaLISA; neocarzinostatin DNA damage 30 min before lysis. Potency, µM (top dose mostly 57.5 µM), inactives show at the top dose activation, actives largely listed as activators. 320,000 compounds, 0.19% hits. AID 485349; note: potency is the fitted concentration of half-maximal effect; % of control where 0% means no effect; nearly all actives have a fitted effect of over 45% in size
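hTERT-immortalized A-T patient fibroblasts (F2112), 500 cells/well in OPTI-MEM, 1% FBS, got compounds for 60 min, then NCS for 30 min at 37C. Lysates were then assayed for phospho-KAP-1 by AlphaLISA (anti-pKAP1 donor, anti-KAP1 acceptor beads), 6 hr at 25C.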
KCNH2 3.1 block – inhibitors of human KCNH2 3.1 potassium channel isoform | U2OS KCNH2 3.1, thallium flux FluxOr; stronger effect = lower value | activity change, % (tested at about 1.8 µM) | 340,000 compounds, 0.95% hits | AID 720553;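 active = maximum activity change below -70%; inconclusive = maximum activity change from -70% to -50%; inactive = maximum activity change above -50%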;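 note: thallium influx rate constant from kinetic fluorescence after stimulation buffer; % is set by controls: 0 for no effect and ±100 for the full control effect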
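Steps: virus added to U2OS suspension (4 h, RT, dark); medium with 10% FBS added, cells plated, 37 C overnight; FluxOr/Red40 loading buffer 45 min RT; stimulation buffer, 2 min kinetic read; rate constant normalized.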
ALOX12 inh – ALOX12 (human) lipoxygenase inhibition. P18054. purified 12hLO, xylenol orange hydroperoxide absorbance. Potency, µM (titrated, usually from 108 µM), without a hit: at the highest dose activity change, negative = inhibition, actives largely listed as inhibitors. 580,000 compounds, 1.1% hits; note: potency is the fitted concentration of half-maximal effect; % is set by controls: 0 for no effect and ±100 for the full control effect
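Hydroperoxide product was detected by ferrous iron/xylenol orange as the 573 to 405 nm absorbance ratio. Arachidonic acid at 40 uM (final) was turned over for 30 min at room temperature by 150 nM human 12hLO, pH 7.0 Hepes buffer, after 15 min compound preincubation.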
* = called active by the depositor; u = inconclusive; x = not tested or not shown; ! = a repeat was not active; [ ] = another dose, or the depositor's remark. Unless noted, calls come from the whole dose curve; as a rule, active = well fitted curve in the direction sought with a large enough effect; inconclusive = small, poorly fitted or top-dose-only effect, or another doubt; inactive = no such curve, though single readings can be large; an effect the other way counts as inactive or inconclusive.

SMILES	hERG WT inh	AT treatment	KCNH2 3.1 block	ALOX12 inh
O=C(COC(=O)CNC(=O)c1ccccc1)NC12CC3CC(CC(C3)C1)C2	-80.9*	x	-5.2	-1.2%
O=[N+]([O-])c1ccccc1-c1ccc(C(=S)N2CCCC2)o1	5.3	-1.2%	4.1	39.8µM*
CC(=O)NCCNc1ncncc1-c1ccc(N(C)C)cc1	x	x	x	44.7µM*
CCOC(=O)c1nn(-c2ccc(C)cc2)c(=O)c2c(N)scc12	-5.8	x	4.6	25.1µM*
COc1ccc(CN(C)CC(O)COc2ccc(C(=O)c3ccccc3)cc2)c(OC)c1OC (stereo unspecified)	-1.9	0.3%	u	-2.4%
O=C(CCSc1nc(Cl)nc2nc[nH]c12)NCCc1ccc(O)cc1	x	x	x	-18.3%
Cc1ccc(-n2sc3cc(F)ccc3c2=O)c(C)c1	-5.6	x	1.6	0.398µM*
O=C(NCCNC(=O)c1cc2ccccc2[nH]1)C(=O)NC1CC1	x	x	x	14.4%
Brc1ccccc1-c1nn2c(Cn3cnc4ccccc43)nnc2s1	x	x	x	11.2µM*
Oc1c(Br)cc(Cl)cc1Cc1cc(Cl)cc(Br)c1O	x	x	x	28.2µM*
Cc1ccc([C@H]2C[C@H](O)[C@@H](n3cc(-c4ccc(F)cc4)nn3)CN2Cc2cccs2)cc1	-6.5	x	-36.2	u
O=C(c1cnc2n1CCN(CCc1ccccc1)CC2)N1CCC(c2ccccc2)CC1	x	x	x	-8.3%[176 µM]
O=c1c2ccc(F)cc2sn1-c1ccccc1	4.6	x	5.9	0.355µM*
CCn1c(-c2cc(-c3ccccc3OC)nc3ccccc23)n[nH]c1=S	-3.7	0.5%	7.2	u
CC(=O)C1=CCC(c2ccccc2Cl)N(S(=O)(=O)c2ccc(C)cc2)C1 (stereo unspecified)	x	x	x	-14.4%
O=C(/C=C/c1cccs1)c1ccc(NC(=O)c2ccccc2F)cc1	-4.1	-11.3%	-8.9	6.9%
CCOC(=O)N1CCN(Cc2nc(N)nc(Nc3ccc(Oc4ccccc4)cc3)n2)CC1	-32.0	4.2%	-89.0*	24.2%
COc1cc(C(=O)NCc2coc(-c3cccs3)n2)cc(OC)c1Br	x	x	x	-18.8%
COc1ccc(-c2noc([C@@H]3CCCN3C(=O)c3ccc(C#N)cc3)n2)cc1OC	x	x	x	25.1µM*
Cc1noc(C)c1-c1cc2c(c(-c3cnn(C)c3)c1)C(=O)N(C)C2	x	x	x	-4.4%[176 µM]
Cc1cc(C)c(-c2csc(NC(=O)/C=C/c3cccs3)n2)c(C)c1	-4.3	-1.3%	-77.5*	-14.4%
CCOC(=O)CSc1ccc2nnc(-c3cccnc3)n2n1	-2.3	-3.6%	-15.7	31.6µM*
Cc1c(NC(=O)c2cc3cc(Br)ccc3[nH]2)c(=O)n(-c2ccccc2)n1C	x	x	x	50.1µM*
Cc1cccc(C(=O)N=c2c(C#N)cc3c(=O)n4cccc(C)c4nc3n2Cc2ccco2)c1	-0.5	1.8%	1.2	35.5µM*!
Cc1c(C(=O)NN2CCCCC2)nn(-c2ccc(Cl)cc2Cl)c1-c1ccc(Cl)cc1	x	x	x	24.3µM*!
SMILES	hERG WT inh	AT treatment	KCNH2 3.1 block	ALOX12 inh
Cc1ccccc1-c1nccc(NCCN2CCOCC2)n1	x	x	x	39.8µM*
CNC(=O)c1nc(C)n(-c2ccc(Cl)cc2Cl)n1	-19.4	-0.6%	-13.8	-9.9%
C(#CC12CC3CC(CC(C3)C1)C2)CN1CCOCC1	-102.8*	-8.1%	2.5	u
O=C(COC(=O)c1ccc(O)cc1O)c1ccc(Cl)cc1	-0.5	5.3%	1.7	44.7µM*
CCN1c2cc(C(=O)Nc3cccc(C(F)(F)F)c3)ccc2C(=O)N2CCCCCC21 (stereo unspecified)	x	x	x	-0.2%
Oc1ccc(/C=N/n2c(-c3ccccc3)n[nH]c2=S)cc1Br	-3.1	7.9%	1.2	31.6µM*
O=C(Nc1ccc(F)c(F)c1)c1cc(S(=O)(=O)N2CCN(c3ccccn3)CC2)ccc1F	-30.2	-1.1%	-78.5*	0.5%
COc1ccc(OCC(O)Cn2c(=N)n(Cc3ccccc3)c3ccccc32)cc1 (stereo unspecified)	-0.6	-4.1%	-6.9	-44.0%
CCCCc1c(C)[nH]n(-c2nc(C)c(C(=O)Nc3ccc(C)cc3)s2)c1=O	x	x	x	54.8%
COc1ccc(-c2cn3cc(C(=O)N4CC[C@H](O)C4)nc3c(=O)n2CC2CC2)cc1	x	x	x	32.2%
CSc1cccc(Nc2ncncc2-c2nc(-c3ccccc3)no2)c1	x	x	x	52.5%
Cc1ccc(C2=NC3(CCN(C(=O)COc4cccc(C)c4)CC3)ON2)cc1	x	x	x	89.1µM*
C=CCNC(=O)C(C)OC(=O)c1cc2ccc(OC)cc2nc1C (stereo unspecified)	x	x	x	0.8%
CSc1ccc(CN2CCC(C(=O)NCc3ccc(C)cc3)CC2)cc1	x	1.9%[11.5 µM]	-92.6*	u
CN(Cc1nc2scc(-c3ccc(F)cc3)c2c(=O)[nH]1)Cc1ccco1	x	x	x	9.2%
O=C(/C=C/c1cccc(Cl)c1)NC(C1CC1)C1CC1	x	x	x	-2.2%
COc1cccc(/C=C(/C#N)C(=O)c2c(Cl)cccc2Cl)c1	x	x	x	7.08µM*
CCc1ccc(C(=O)N2CCCN(S(C)(=O)=O)c3ccccc32)cc1	x	x	x	11.1%
CCCn1c2c(c(=N)c3c1CCC3)CCC2	1.7	2.51µM*	1.9	0.0%
Cc1cc2c(cc1C)-c1ccccc1C2=O	x	x	x	31.6%
CC(C)(C)c1ccc(C(=O)OCc2c(-c3ccccc3)ncc3ccccc23)cc1	0.9	11.3%	-11.4	1.2%
CC(=O)Nc1cc(-c2cccc(CO)c2)cn2c(-c3ccc(F)cc3)cnc12	x	x	x	-28.6%
CCCCN(CC)CCNC(=O)c1cn(-c2ccc(Cl)cc2)c(=O)c2ccccc12	u	-2.9%	-78.1*	-28.5%
CC(=O)c1cccc(-c2cnc3c(NC=O)cc(-c4ccc(F)cc4)cn23)c1	x	x	x	1.7%
OCC1(Cc2ccc(Cl)cc2)CCN(CCCc2ccccc2)CC1	u	-1.4%	-89.2*	3.16µM*
Cc1nn2c(=O)cc(CSCC(=O)Nc3cccc4ccccc34)nc2s1	x	x	x	34.9%
Cc1ccc(Nc2nc(-c3ccc(O)c(O)c3)cs2)nc1	7.2	1.6%	6.1	22.4µM*
CCOC(=O)C1CCN(C(=O)C2COC3(CCCCC3)N2C(=O)c2ccccc2)CC1 (stereo unspecified)	x	x	x	1.5%
O=C1Nc2ccccc2CN(Cc2ccc(Cl)cc2)C12CCNC2 (stereo unspecified)	x	x	x	20µM*
